# Results: PubChem BioAssay AID1259240 (Keith Lab, Institute of Cancer Science, University of …, 2017)
# Unmarked numbers belong to inactive results. The source made the active and inactive calls. No stated cut-off is given here; in the data, active means fold change mostly below about -2 (no sharp cut-off); inactive means mostly above about -1.8.
# Test: TERT promoter activity modulators, primary screen, cell-based, luciferase reporter, human (AID 1259240)
# Details: A2780 TERT promoter luciferase reporter, 16 h; at 20 µM, fold versus average of vehicle-only wells
SMILES,fold change,outcome
CCOc1cc(C2CC(=O)Nc3cc4c(cc32)OCCO4)ccc1O (stereo not given),-1,
COc1ccccc1/C=c1\sc2nc(-c3cc(OC)c(OC)c(OC)c3)nn2c1=O,-1.32,
Cc1nc2cc(-c3ccccc3)nn2c(C)c1CCC(=O)NC(C)CCc1ccco1 (stereo not given),-2.05 (active),
O=C(NC1CCCC1)C1CCC(CNS(=O)(=O)c2cccc3nsnc23)CC1 (stereo not given),-1.64,
COc1cc(Nc2nnc(Cc3ccncc3)c3ccccc23)cc(OC)c1OC,-1.31,
CCOC(=O)c1[nH]c2ccc(F)cc2c1N,-1.48,
Cc1cc(C)cc(NC(=O)CC(C)CC2=NS(=O)(=O)c3ccccc3N2)c1 (stereo not given),-1.03,
COc1cccc(N=c2oc3c(OC)cccc3cc2S(=O)(=O)c2ccccc2)c1,-1.92,
COc1ccc2c(c1)OC13CCCCC1C2C(C(=O)c1ccccc1)C(=O)N3 (stereo not given),-2.84 (active),
COc1ccc(C2c3c(oc4ccc(F)cc4c3=O)C(=O)N2Cc2ccc3c(c2)OCO3)cc1 (stereo not given),-1.27,
O=c1oc2cc(O)ccc2cc1-c1nnc(Nc2ccccc2)s1,,active
CC(=O)NCCNC(=O)c1cccn2c(=O)c3c4c(sc3nc12)CCCC4,-1.41,
COc1cc2c(=O)c(S(=O)(=O)c3ccccc3)cn(Cc3ccccc3F)c2cc1OC,1.06,
Cc1nc2cc(-c3cccc(F)c3)nn2c(C)c1CCC(=O)N1CCc2ccccc21,-2.84 (active),
CC(=O)c1sc2nc(-c3ccc(Br)cc3)cn2c1C,-17 (active),
